Drawing on PubChem BioAssay AID449762 (Southern Research Specialized Biocontainment Screening …, 2010), this text covers inhibition for 95 compounds.

Screen size: about 330,000 compounds; about 1,900 (0.58%) were called active. About 4% were inconclusive and are not listed. Rule as the data show it: inconclusive = inhibition above about 70% without an active follow-up result; inactive = below that. Not all results are given here. Results with a measured potency or affinity are listed apart.

The inhibition is the relative decrease from the control value, in per cent.

The nature of the assay: M. tuberculosis growth inhibition, HTS (AID 449762).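 Also: bacterial growth assessed after seven days of incubation.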 The note with it: M. tuberculosis H37Rv growth inhibition, 7H9 media; at 25 µM; stronger effect = higher value.
Regarding `CC(=O)OCC1=C(C(=O)O)N2C(=O)C(NC(=O)C(C)Cn3cc(Cl)cn3)C2SC1` (stereo not given), the inhibition is -1.4% (inactive).
Next, `CCCSc1nsc(SCCC)c1C#N`: -0.55% (inactive).
The same measure for `CN(Cc1ccccc1)C(=O)Cn1c(=O)oc2cc(S(=O)(=O)N3CCCC3)ccc21`: -1.71% (inactive); for `COc1cc(C2C(C(=O)C(C)(C)C)=C(O)C(=O)N2Cc2ccccc2)ccc1O` (stereo not given): 1.41% (inactive).
The same measure for `COc1cccc(NC(=O)c2oc3ccc(S(=O)(=O)N4CCOCC4)cc3c2C)c1`: 58% (inactive); for `Cc1ccc(NC(=O)c2oc3ccc(S(=O)(=O)N4CCOCC4)cc3c2C)cc1C`: -7.43% (inactive).
Regarding `O=C(O/N=C1/CCCc2occc21)c1ccccc1`, the inhibition is 6.31% (inactive).
The same measure for `CCCn1c(S(=O)(=O)O)nc2ccccc21`: 5.54% (inactive).
Next, `COc1cc2c(cc1OC)C(C)N(S(=O)(=O)c1cccs1)CC2` (stereo not given): -12.1% (inactive); `O=C(NC1CCCCC1)C(c1ccc(F)cc1)N(CCN1CCOCC1)C(=O)c1ccc(-c2ccccc2)[nH]1` (stereo not given): 42.3% (inactive); `O=C(NC1CCCC1)C(c1ccncc1)N(CCCN1CCOCC1)C(=O)c1ccc(-c2ccccc2)[nH]1` (stereo not given): 3.89% (inactive).
Next, `CCC(COC(=O)Nc1ccccc1)NC(=O)OC(C)C` (stereo not given): -6.07% (inactive).
On to `COc1cccc(Cn2cnc3c(NS(=O)(=O)c4cc(Cl)ccc4Cl)c(C)c(C)cc32)c1`, for which the inhibition was 0.44% (inactive).
Next, `NS(=O)(=O)c1ccc(Nc2nc(-c3ccc4ccccc4c3)cs2)cc1`: 1.78% (inactive); `Oc1ccc(Nc2nc(-c3ccc(O)cc3)cs2)cc1`: 4.52% (inactive); `CSc1ccccc1NC(=O)Cn1nnc(-c2ccc(S(C)(=O)=O)cc2)n1`: -2.14% (inactive).
The same measure for `NC(=O)C1CCN(Cc2nc(-c3ccccc3)no2)CC1`: -14.2% (inactive).
Next, `O=c1c2ccccc2cnn1Cc1n[nH]c(=S)n1-c1ccc(F)cc1`: 4.78% (inactive); `CCOC(=O)N/N=C\c1ccc([N+](=O)[O-])o1`: -1.58% (inactive); `CCOC(=O)N/N=C(\C)c1ccc(C)o1`: -1.85% (inactive).
Turning to `CC(C)NC(=O)N(O)C1N(Cc2ccc3c(c2)OCO3)C(=S)SC1(C)C` (stereo not given), the inhibition is 3.94% (inactive).
With `CCCc1cc(C(=O)OC)c(NC(=O)CCCC(=O)O)s1`, the inhibition is 0.02% (inactive).
Regarding `Cc1nn(CC(=O)NCCCc2ccccc2)c(=O)c2cc3occc3n12`, the inhibition is 3.16% (inactive).
The same measure for `COc1cccc(NC(=O)CN(C)C(=O)CNC(=O)c2ccc(Oc3ccccc3)cc2)c1`: 7.98% (inactive); for `Cc1c(Cl)cccc1NC(=S)N1CCN(C(=O)c2ccco2)CC1`: -0.43% (inactive).
The same measure for `COc1ccc(N2C(=O)C(F)(F)C2c2ccc(C)cc2)cc1OC` (stereo not given): 60.7% (inactive); for `Cc1ccc(N2C(=O)C(CN(C)C)C2c2ccccc2)cc1` (stereo not given): -6.05% (inactive).
Next, `CC1=NN(C(=O)c2c(Br)c(C)nn2C)C(O)(C(F)(F)F)C1` (stereo not given): 0.52% (inactive); `C#CCSc1nc2ccccc2n1C(=O)c1ccc(S(=O)(=O)N2CCCCC2)cc1`: -2.86% (inactive).
In the case of `COC(=O)C1=C(c2ccc(S(C)(=O)=O)cc2)C[C@@H]2CC[C@H]1N2C(=O)N1CCCCC1`, the inhibition was 3.7% (inactive).
As for `Cc1c(C(=O)NCc2ccccn2)oc2c(Cl)cccc12`, the inhibition was -3.71% (inactive).
Take `Cc1c(Cl)cccc1NC(=O)NCc1ccccn1`: the inhibition is -11.4% (inactive).
Next, `CCC1CCCCN1CCCNC(=O)Cn1nc(C)n2nc(-c3ccccc3)cc2c1=O` (stereo not given): 1.58% (inactive); `CCSc1nnc(CCNS(=O)(=O)c2ccc(C(C)=O)cc2)n1C`: 0.26% (inactive).
The same measure for `S=C(Nc1cc(Cl)cc(Cl)c1)N1CCCC1`: 0.04% (inactive); for `Cc1cc2c(ncn2Cc2ccccc2)c(N)c1C`: 2.7% (inactive).
Next, `CCCn1cnc2c(N)c(C)c(C)cc21`: -11.4% (inactive); `O=C(NNC(=O)C1CCN(c2ncccn2)CC1)c1ccc(F)cc1`: 0.94% (inactive).
For the compound `CC(=O)OC1N=C(c2ccccc2Cl)c2cc(Br)ccc2N(C)C1=O` (stereo not given), the inhibition is -6.48% (inactive).
The same measure for `N#C/C(=C/c1ccc(Br)s1)C(=O)NCCc1c[nH]c2ccccc12`: 3.76% (inactive).
For `N#C/C(=C/c1ccc(N2CCCCC2)o1)C(=O)NCCc1c[nH]c2ccccc12`, the inhibition was -3.85% (inactive).
The same measure for `CCN1CCc2nc(NC(=O)Cc3ccc4c(c3)OCCO4)sc2C1`: -17.6% (inactive).
The same measure for `CC(C)NC(=O)CCCN1C(=O)c2ccccc2Sc2ncccc21`: 1.48% (inactive); for `O=C(O)c1cc(-c2ccncc2)nc2ccc(S(=O)(=O)N3CCOCC3)cc12`: 3.61% (inactive).
Next, `O=C(NC(=S)Nc1ccc(N2CCOCC2)c(Cl)c1)c1cccs1`: 3.13% (inactive); `O=C(Nc1ccc(N2CCCC2)c(Cl)c1)c1cccs1`: 7.74% (inactive).
Turning to `COc1ccc2c(c1)C(=O)N1[C@H]3c4cc(OC)ccc4OC[C@@H]3[C@H](c3ccccc3)[C@]1(C)C(=O)N2`, the inhibition was 1.44% (inactive).
The same measure for `COc1ccc2c(c1)[C@H]1[C@H](CO2)[C@H](c2ccccc2)[C@]2(C)C(=O)Nc3ccc(C)cc3C(=O)N12`: 1.01% (inactive); for `O=c1c2cccc3c2c(nn1-c1ccccc1)-c1ccccc1-3`: -2.02% (inactive).
Next, `COc1cccc(NC(=O)CN(C)C(=O)c2c(C)nn(CC(C)C)c2Cl)c1`: -7.79% (inactive).
The same measure for `O=C(COc1ccc(Cl)cc1)OCc1csc(Nc2ccccc2)n1`: 4.58% (inactive); for `O=C(COc1ccccc1)OCc1csc(Nc2ccccc2)n1`: 11.3% (inactive); for `CC1CCCC(NC(=O)COC(=O)c2ccc(Br)o2)C1C` (stereo not given): 10.4% (inactive).
As to `COCCN(C(=O)c1cc(-c2ccncc2)nc2ccccc12)c1c(N)n(CC(C)C)c(=O)[nH]c1=O`, the inhibition is -4.69% (inactive).
Next, `C=C(C)C1Cc2c(C)nn(-c3ccccc3)c2C1` (stereo not given): 5.29% (inactive); `C=C(C)C1Cc2c(C)nn(-c3cccc4ccccc34)c2C1` (stereo not given): 40.9% (inactive).
In the case of `CC(c1ccccc1)N1C(=O)C2C3C=CC(C4CC34)C2C1=O` (stereo not given), the inhibition is 0.61% (inactive).
Take `CCN=C1NN=C(c2cc(C)n(Cc3ccco3)c2C)CS1`: the inhibition is -1.01% (inactive).
Next, `Cc1cc(C2=NNC(=NC3CC3)SC2)c(C)n1Cc1ccco1`: 63.5% (inactive).
On to `CCCCn1c(CN2CCN(c3cccc(Cl)c3)CC2)nc2c1c(=O)[nH]c(=O)n2C`, for which the inhibition is 62.7% (inactive).
Next, `CC1CCCN(C2(O)C(=O)Nc3ccc(Br)cc32)C1` (stereo not given): 5.15% (inactive).
The same measure for `COCCN(C(=O)COC(=O)c1cc2ccccc2cc1OC)c1c(N)n(Cc2ccccc2)c(=O)[nH]c1=O`: -2.06% (inactive).
The same measure for `COc1ccccc1OCC(=O)Nc1ccc(C(N)=O)cc1`: -3.41% (inactive); for `CC(=Nc1cccc(O)c1)c1sc2ccccc2c1O`: 11.9% (inactive).
On to `CCCn1nc(C(=O)Nc2ccc(S(=O)(=O)Nc3nccs3)cc2)c2ccccc2c1=O`, for which the inhibition was 8.73% (inactive).
`O=C(Nc1ccccc1F)Nc1ccccc1Br`: the inhibition is 4.25% (inactive).
The same measure for `COc1ccc(Br)cc1/C(C)=N/NC1=NCCN1`: 1.92% (inactive); for `CCOc1ccc(Br)cc1/C(C)=N\NC1=NCCN1`: -0.3% (inactive); for `CC(C)OCCCN1CC(=O)N2C(c3cccc([N+](=O)[O-])c3)c3[nH]c4ccccc4c3C[C@H]2C1=O` (stereo not given in full): 19.4% (inactive).
The same measure for `CCc1cc(-c2nc(N)ncc2-c2ccc(Br)cc2)c(O)cc1OC`: 14.9% (inactive); for `CCCc1cc(-c2nc(N)ncc2-c2csc(C)n2)c(O)cc1OC`: -5.66% (inactive).
Next, `CC(C)C(=O)Nc1nc2ccc(S(C)(=O)=O)cc2s1`: 4.62% (inactive); `O=C(O)c1ccc(-n2c(-c3ccccc3)n[nH]c2=S)cc1`: -4.35% (inactive); `CCN1CCN(Cc2ccccc2C)CC1`: -5.92% (inactive).
On to `Cc1ccccc1CN1CCN(Cc2ccccc2)CC1`, for which the inhibition is -6.4% (inactive).
Regarding `CCOC(=O)Cc1csc(SCc2nc3ccccc3c(=O)[nH]2)n1`, the inhibition is -2.6% (inactive).
`CSC(=S)N/N=C/c1ccc(N(C)C)cc1`: the inhibition was 3.05% (inactive).
The same measure for `CSC(=S)N/N=C/c1ccc(Br)cc1`: 57.5% (inactive).
Next, `COc1ccccc1N1C(=O)CC(N(O)c2ccccc2)C1=O` (stereo not given): 7.06% (inactive); `COc1ccccc1N(O)C1CC(=O)N(c2ccc(F)cc2)C1=O` (stereo not given): 10.9% (inactive).
Next, `S=C(N/N=C/c1ccc(Cl)cc1)N1CCOCC1`: 10.7% (inactive); `Cc1ccc(/C=N/NC(=S)N2CCOCC2)cc1`: -4.55% (inactive); `N#Cc1c(N)nc(Sc2ccc(Cl)cc2)c(C#N)c1-c1ccccc1Cl`: 7.13% (inactive).
Turning to `O=C(O)CCCNS(=O)(=O)Cc1ccccc1`, the inhibition was 2.38% (inactive).
Next, `COc1cc(OC)nc(Oc2ccccc2C(=O)Oc2ccccc2Cl)n1`: 3.91% (inactive).
As for `COc1cc(OC)nc(Oc2ccccc2C(=O)Oc2ccc(C)cc2)n1`, the inhibition is -5.69% (inactive).
In the case of `O=C(NCc1ccccc1)N1CCC(CO)(Cc2cccc(F)c2)CC1`, the inhibition is 1.55% (inactive).
On to `CC(=O)c1sc(NC(=O)c2c(F)cccc2F)nc1-c1ccccc1`, for which the inhibition is 3.31% (inactive).
Regarding `CCCCCOc1ccc(NS(C)(=O)=O)cc1`, the inhibition is -0.68% (inactive).
As for `CCCOc1ccc(NC2=CC(=O)CC(C)(C)C2)cc1`, the inhibition was 0.84% (inactive).
Next, `COc1ccccc1NS(=O)(=O)c1ccc(O)c(C(=O)OCc2cccc([N+](=O)[O-])c2)c1`: -3.81% (inactive); `O=C(NCC1CCCO1)C(c1cccs1)N(Cc1ccccc1)C(=O)c1ccc(-c2ccccc2)[nH]1` (stereo not given): 14.9% (inactive).
The same measure for `O=C(NCC1CCCO1)C(c1cccs1)N(Cc1cccs1)C(=O)c1ccc(-c2ccccc2)[nH]1` (stereo not given): 0.19% (inactive); for `COc1cc(NC(=S)NCCCO)c(OC)cc1Cl`: -4.61% (inactive); for `CC(=O)c1ccc(C(=O)N2CCCC(CCC(=O)N(C)CCc3ccccn3)C2)s1` (stereo not given): -4.61% (inactive).
